# Measurements: publication PMC7862700, “An all-to-all approach to the identification of sequence-specific readers for epigenetic DNA modifications on cytosine”
# Columns and labels:
# Test in all cases: DAPPL (digital affinity profiling via proximity ligation, sequencing); 10 mM Tris-HCl pH 7.5, 50 mM NaCl, 1 mM DTT, 4% glycerol, room temperature, 30 min; GST-TFs on glutathione beads, 16-mer random dsDNA library, 0.1% formaldehyde crosslink after washing; high values mean tight binding
# Details in all cases: protein: recombinant; tags: N-terminal GST; dsDNA, one strand shown
# ETV2 = target: T1, ETV2 (Homo sapiens, UniProt O00321 1-342)
# T1 sequence: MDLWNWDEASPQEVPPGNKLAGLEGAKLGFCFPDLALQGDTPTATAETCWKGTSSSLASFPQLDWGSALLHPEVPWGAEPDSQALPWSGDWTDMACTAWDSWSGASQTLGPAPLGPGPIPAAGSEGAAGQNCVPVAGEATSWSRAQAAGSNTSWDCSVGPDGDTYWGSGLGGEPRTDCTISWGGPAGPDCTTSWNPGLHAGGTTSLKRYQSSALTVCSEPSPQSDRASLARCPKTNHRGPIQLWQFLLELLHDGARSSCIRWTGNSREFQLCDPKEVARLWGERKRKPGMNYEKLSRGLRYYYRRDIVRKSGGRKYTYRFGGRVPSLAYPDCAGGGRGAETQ
# Summary of the method: (§1)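 Sequencing on an Illumina NextSeq500 followed washing, crosslinking with 0.1% formaldehyde, proximity ligation (BsaI/T4 ligase, 1 h, 37 °C) and PCR amplification of pools that had been incubated for 30 min at room temperature with 200 nmole of a random double-stranded 16-mer DNA library in Tris/NaCl/DTT/glycerol buffer. Each pool held DNA-barcoded human transcription factors, expressed in yeast as GST fusions and captured on glutathione beads, plus a tag-only sample. Binding signal is a hexamer's read frequency for a factor divided by its frequency in the tag-only sample.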
# ELF3 = target: T2, ELF3 (Homo sapiens, UniProt P78545 1-371)
# T2 sequence: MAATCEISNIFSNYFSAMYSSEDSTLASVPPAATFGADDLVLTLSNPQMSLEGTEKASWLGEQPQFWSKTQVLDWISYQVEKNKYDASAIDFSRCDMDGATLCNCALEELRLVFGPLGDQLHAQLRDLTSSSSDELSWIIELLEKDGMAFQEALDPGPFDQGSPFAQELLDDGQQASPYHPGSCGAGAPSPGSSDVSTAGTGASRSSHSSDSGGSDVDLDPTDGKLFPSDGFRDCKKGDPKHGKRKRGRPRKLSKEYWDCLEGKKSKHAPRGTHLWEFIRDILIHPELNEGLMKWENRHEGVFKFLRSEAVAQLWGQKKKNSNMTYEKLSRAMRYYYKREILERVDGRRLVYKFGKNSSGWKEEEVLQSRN
# Summary of the method: as §1
# ETV1 = ETV1 (Homo sapiens, UniProt P50549 1-477)
# ETV1, sequence (P50549 whole entry): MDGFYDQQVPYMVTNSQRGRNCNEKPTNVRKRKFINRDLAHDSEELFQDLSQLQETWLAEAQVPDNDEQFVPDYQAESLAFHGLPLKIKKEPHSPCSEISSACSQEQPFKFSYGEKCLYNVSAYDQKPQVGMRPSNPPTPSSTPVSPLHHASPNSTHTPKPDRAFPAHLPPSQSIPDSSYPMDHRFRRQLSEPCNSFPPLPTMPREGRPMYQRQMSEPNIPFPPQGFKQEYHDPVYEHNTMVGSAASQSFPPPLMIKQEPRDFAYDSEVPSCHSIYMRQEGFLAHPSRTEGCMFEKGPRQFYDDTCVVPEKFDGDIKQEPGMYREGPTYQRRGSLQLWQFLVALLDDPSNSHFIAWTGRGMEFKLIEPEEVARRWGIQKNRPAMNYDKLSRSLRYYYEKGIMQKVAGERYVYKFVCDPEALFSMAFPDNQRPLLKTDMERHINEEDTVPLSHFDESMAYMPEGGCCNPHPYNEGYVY
# Summary of the method: as §1
# ERF = target: T3, ERF (Homo sapiens, UniProt P50548 1-548)
# T3 sequence: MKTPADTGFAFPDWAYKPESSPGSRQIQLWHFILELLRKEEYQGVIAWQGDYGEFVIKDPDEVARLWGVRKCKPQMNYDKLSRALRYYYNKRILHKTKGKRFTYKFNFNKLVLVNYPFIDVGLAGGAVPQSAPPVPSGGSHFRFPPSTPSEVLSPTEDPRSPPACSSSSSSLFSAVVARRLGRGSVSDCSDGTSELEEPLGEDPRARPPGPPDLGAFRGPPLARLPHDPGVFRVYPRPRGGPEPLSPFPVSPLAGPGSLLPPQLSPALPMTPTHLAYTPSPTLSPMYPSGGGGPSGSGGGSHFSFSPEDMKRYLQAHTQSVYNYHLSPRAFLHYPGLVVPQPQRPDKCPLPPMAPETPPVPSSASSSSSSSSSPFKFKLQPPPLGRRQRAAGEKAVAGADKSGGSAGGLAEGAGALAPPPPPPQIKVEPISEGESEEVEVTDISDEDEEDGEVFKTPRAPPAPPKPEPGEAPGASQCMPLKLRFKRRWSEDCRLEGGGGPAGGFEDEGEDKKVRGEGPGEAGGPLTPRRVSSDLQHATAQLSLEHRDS
# Summary of the method: as §1
# ETV3L = target: T4, ETV3L (Homo sapiens, UniProt Q6ZN32 1-361)
# T4 sequence: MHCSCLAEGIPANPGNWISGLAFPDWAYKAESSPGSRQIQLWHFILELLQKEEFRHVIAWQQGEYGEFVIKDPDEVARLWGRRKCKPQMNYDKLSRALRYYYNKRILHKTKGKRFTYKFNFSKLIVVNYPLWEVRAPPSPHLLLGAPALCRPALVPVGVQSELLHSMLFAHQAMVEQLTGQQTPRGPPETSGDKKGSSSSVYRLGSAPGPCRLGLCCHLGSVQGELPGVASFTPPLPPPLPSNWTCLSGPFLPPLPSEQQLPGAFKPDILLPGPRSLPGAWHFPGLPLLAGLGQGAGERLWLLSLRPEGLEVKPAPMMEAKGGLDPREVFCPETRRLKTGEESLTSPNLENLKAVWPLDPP
# Summary of the method: as §1
# ETS2 = target: T5, ETS2 (Homo sapiens, UniProt P15036 1-469)
# T5 sequence: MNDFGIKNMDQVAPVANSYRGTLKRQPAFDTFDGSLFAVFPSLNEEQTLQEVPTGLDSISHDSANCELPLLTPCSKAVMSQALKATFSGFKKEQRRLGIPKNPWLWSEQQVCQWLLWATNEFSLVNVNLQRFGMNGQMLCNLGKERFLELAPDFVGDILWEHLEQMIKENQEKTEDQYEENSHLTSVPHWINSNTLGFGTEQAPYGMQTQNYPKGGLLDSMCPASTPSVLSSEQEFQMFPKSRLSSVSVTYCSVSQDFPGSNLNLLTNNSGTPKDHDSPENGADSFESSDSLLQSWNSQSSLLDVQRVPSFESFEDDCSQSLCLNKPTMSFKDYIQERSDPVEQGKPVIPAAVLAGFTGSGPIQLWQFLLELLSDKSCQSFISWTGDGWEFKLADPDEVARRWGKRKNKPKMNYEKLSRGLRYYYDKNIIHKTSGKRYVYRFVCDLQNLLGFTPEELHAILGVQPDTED
# Summary of the method: as §1
# SPDEF = target: T6, SPDEF (Homo sapiens, UniProt O95238 1-335)
# T6 sequence: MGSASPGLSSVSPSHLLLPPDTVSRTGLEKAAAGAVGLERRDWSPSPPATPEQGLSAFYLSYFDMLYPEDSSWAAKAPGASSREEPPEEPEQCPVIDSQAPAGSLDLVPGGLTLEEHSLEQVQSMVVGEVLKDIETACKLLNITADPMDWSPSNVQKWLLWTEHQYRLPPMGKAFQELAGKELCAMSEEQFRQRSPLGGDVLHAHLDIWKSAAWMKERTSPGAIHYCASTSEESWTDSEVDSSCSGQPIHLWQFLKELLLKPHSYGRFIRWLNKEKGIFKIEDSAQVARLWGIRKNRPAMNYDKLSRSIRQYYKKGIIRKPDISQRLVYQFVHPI
# Summary of the method: as §1
# ETV7 = target: T7, ETV7 (Homo sapiens, UniProt Q9Y603 1-341)
# T7 sequence: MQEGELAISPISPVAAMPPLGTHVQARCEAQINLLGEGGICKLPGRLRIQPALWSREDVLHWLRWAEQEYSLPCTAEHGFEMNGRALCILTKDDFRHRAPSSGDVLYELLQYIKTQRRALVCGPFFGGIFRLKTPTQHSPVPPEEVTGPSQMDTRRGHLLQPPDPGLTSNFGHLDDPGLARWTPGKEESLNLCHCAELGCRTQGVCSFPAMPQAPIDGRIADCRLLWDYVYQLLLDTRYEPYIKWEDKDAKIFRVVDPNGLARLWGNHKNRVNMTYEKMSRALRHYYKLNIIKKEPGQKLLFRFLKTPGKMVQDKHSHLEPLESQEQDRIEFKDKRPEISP
# Summary of the method: as §1
# ETV3 = target: T8, ETV3 (Homo sapiens, UniProt P41162-2 1-143)
# T8 sequence: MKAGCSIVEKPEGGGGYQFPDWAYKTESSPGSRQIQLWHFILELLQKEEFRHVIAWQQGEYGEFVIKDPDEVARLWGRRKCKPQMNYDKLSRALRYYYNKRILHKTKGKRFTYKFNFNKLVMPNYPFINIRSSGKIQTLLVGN
# Summary of the method: as §1
# ETV6 = ETV6 (Homo sapiens, UniProt P41212 1-452)
# ETV6, sequence (P41212 whole entry): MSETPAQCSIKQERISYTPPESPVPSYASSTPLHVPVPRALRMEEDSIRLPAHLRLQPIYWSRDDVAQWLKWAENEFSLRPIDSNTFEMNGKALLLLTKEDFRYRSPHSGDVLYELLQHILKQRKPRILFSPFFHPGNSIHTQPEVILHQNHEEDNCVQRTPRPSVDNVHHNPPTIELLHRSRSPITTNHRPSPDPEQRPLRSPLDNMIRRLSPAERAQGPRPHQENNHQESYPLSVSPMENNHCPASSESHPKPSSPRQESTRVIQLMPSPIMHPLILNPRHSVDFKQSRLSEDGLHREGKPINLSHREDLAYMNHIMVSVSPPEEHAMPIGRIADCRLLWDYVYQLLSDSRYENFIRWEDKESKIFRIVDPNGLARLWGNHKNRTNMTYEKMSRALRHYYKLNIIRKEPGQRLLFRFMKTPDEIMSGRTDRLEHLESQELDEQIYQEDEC
# Summary of the method: as §1
sequence,measurement,setting,value
TCATGT,binding signal,ETV2,"1.15 fold enrichment (6-mer frequency, TF over GST control)"
same,binding signal,ELF3,"1.04 fold enrichment (6-mer frequency, TF over GST control)"
same,binding signal,ETV1,"1.27 fold enrichment (6-mer frequency, TF over GST control)"
same,binding signal,ERF,"1.13 fold enrichment (6-mer frequency, TF over GST control)"
same,binding signal,ETV3L,"1.15 fold enrichment (6-mer frequency, TF over GST control)"
same,binding signal,ETS2,"1.11 fold enrichment (6-mer frequency, TF over GST control)"
same,binding signal,SPDEF,"1.12 fold enrichment (6-mer frequency, TF over GST control)"
same,binding signal,ETV7,"1.15 fold enrichment (6-mer frequency, TF over GST control)"
same,binding signal,ETV3,"1.14 fold enrichment (6-mer frequency, TF over GST control)"
same,binding signal,ETV6,"1.08 fold enrichment (6-mer frequency, TF over GST control)"
